From the supplement of paper PMC12669032
A number with no mark means an inactive call.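 How the source made its calls: active = AUC reduced over 20% with Padj below 0.05 in at least 2 of 3 replicates; inactive = otherwise.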

Assays:
Assay in all cases: growth AUC relative to DMSO control (median of replicates) (fraction); higher = more growth (less inhibition), active = hit call of the paper
Details in all cases: 20 µM; 24 h
[1] = system: Akkermansia muciniphila
Procedure, shortened: (§1)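 Area under the growth curve was normalised to the plate median of solvent-only wells, or to row and column medians on the industrial chemical plate. Growth curves came from anaerobic gut bacterial monocultures in mGAM at 37 °C, seeded at OD600 0.05 with 20 µM compound (1% DMSO), and read at OD600 hourly for 24 h with the minimum OD set to 0. The value is the median of three biological replicates grown on separate days.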

[2] = system: Bacteroides caccae
Procedure, shortened: as §1

[3] = system: Bacteroides clarus
Procedure, shortened: as §1

[4] = system: Bacteroides dorei
Procedure, shortened: as §1

[5] = system: Bacteroides stercoris
Procedure, shortened: as §1

[6] = system: Bacteroides thetaiotaomicron
Procedure, shortened: as §1

[7] = system: Bacteroides uniformis
Procedure, shortened: as §1

[8] = system: Bifidobacterium longum subsp. longum
Procedure, shortened: as §1

[9] = system: Clostridium difficile
Procedure, shortened: as §1

[10] = system: Collinsella aerofaciens
Procedure, shortened: as §1

Compound	growth AUC [1]	growth AUC [2]	growth AUC [3]	growth AUC [4]	growth AUC [5]	growth AUC [6]	growth AUC [7]	growth AUC [8]	growth AUC [9]	growth AUC [10]
COC(=O)C(C)Oc1ccc(Oc2ccc(Cl)cc2Cl)cc1 (stereo not given)	0.924	0.963	0.951	1.04	0.795	0.986	0.963	0.919	1.01	0.958
CCOC(=O)CCN(SN(C)C(=O)Oc1cccc2c1OC(C)(C)C2)C(C)C	1.1	1.04	0.985	1	0.982	1.02	1.05	1.01	0.999	0.978
O=[N+]([O-])c1cc(Cl)ccc1Cl	1.04	0.998	0.977	0.986	1.03	0.989	1.02	1.01	0.995	0.964
CCCN(CCC)C(=O)SCc1ccccc1	1.04	0.994	0.996	0.976	1.13	0.972	0.985	0.967	0.987	0.998
CCOc1cc(Oc2ccc(C(F)(F)F)cc2Cl)ccc1[N+](=O)[O-]	1.08	0.966	1.01	0.917	0.905	1.01	0.992	1.03	0.993	0.881
CN(C)C(CSS(=O)(=O)c1ccccc1)CSS(=O)(=O)c1ccccc1	1.14	0.966	0.999	1.01	1.01	1.06	1.06	1.02	0.901	0.938
CN(C)C(=S)SSC(=S)N(C)C	0.83	0.968	0.967	0.961	0.87	0.75 (active)	0.909	0.974	0.945	0.957
COc1ccc(-c2ccccc2)cc1NNC(=O)OC(C)C	0.865	0.921	0.974	0.991	1.08	0.958	0.942	0.982	0.993	1.05
O=C1C2(Cl)C3(Cl)C4(Cl)C(Cl)(Cl)C5(Cl)C3(Cl)C1(Cl)C5(Cl)C24Cl (stereo not given)	0.849	0.0318 (active)	0.02 (active)	0.0186 (active)	0.00866 (active)	0.0105 (active)	0.0112 (active)	0.28 (active)	0.0161 (active)	0.0984 (active)
CC(=O)O.CCCCCCCCCCCCN=C(N)N	1.28	1.02	0.988	0.985	1.17	1.01	0.986	0.917	1	0.972
CCOP(=S)(OCC)SCCS(=O)(=O)CC	1.05	1.02	1	0.977	1.03	0.99	0.986	1.01	1	0.995
CCc1nn(C)c(C(=O)NCc2ccc(C(C)(C)C)cc2)c1Cl	1.02	0.94	0.929	0.921	0.725 (active)	0.694 (active)	0.982	0.95	0.972	0.887
COc1cc(OC)nc(NC(=O)NS(=O)(=O)c2cc(NC=O)ccc2C(=O)N(C)C)n1	0.976	1.01	0.979	0.984	1.06	0.971	1.03	1.03	1.01	1.05
CCC1COC(Cn2cncn2)(c2ccc(Cl)cc2Cl)O1 (stereo not given)	0.893	0.992	0.935	0.976	0.938	0.982	0.956	0.976	0.994	0.94
CN(C)C(CSS(=O)(=O)[O-])CSS(=O)(=O)[O-].[Na+].[Na+]	0.921	0.916	1	1.09	1.04	0.983	1.14	1.25	0.955	0.969
CNC(=O)O/N=C(\SC)C(=O)N(C)C	1.01	0.999	0.967	1.05	1.05	0.993	1.01	0.957	0.965	0.999
CCN(CC)C(=O)/C(Cl)=C(/C)OP(=O)(OC)OC	1.19	1	0.975	0.921	0.977	0.958	0.979	1.02	0.94	0.967
COP(=S)(OC)Oc1ccc(S(C)(=O)=O)c(C)c1	0.98	0.994	1	0.974	1.04	0.994	0.964	0.831	0.985	1.01
Cn1cc(-c2ccccc2)c(=O)c(-c2cccc(C(F)(F)F)c2)c1	0.9	0.923	0.999	1.01	1.06	0.967	0.977	1.04	0.994	0.939
O=P(O)(O)CCCl	1.07	0.964	1.02	0.986	1.08	1.01	1.03	1.07	0.959	0.973
CCOP(=S)(Oc1ccc([N+](=O)[O-])cc1)c1ccccc1 (stereo not given)	1.06	0.961	1.02	0.972	1.11	1.01	0.919	1.02	1.03	0.996
CCOP(=O)(NC(C)C)Oc1ccc(SC)c(C)c1 (stereo not given)	1.19	0.974	0.982	0.877	0.92	0.998	0.931	1.01	0.976	0.95
CN(C)C(CSC(N)=O)CSC(N)=O.Cl	1.13	0.993	1.04	1.08	1.02	1.06	1.15	1.05	1	1.03
CCC(C)c1ccccc1OC(=O)NC (stereo not given)	0.869	1.03	0.975	1.01	0.961	0.981	0.978	0.976	1	0.986
O=C(O)c1cc(Oc2ccc(C(F)(F)F)cc2Cl)ccc1[N+](=O)[O-]	1.01	1.04	0.925	0.916	0.84	1.02	0.985	1.06	0.966	0.956
Oc1ccccc1Cl	0.985	1.01	0.993	1.01	1.05	0.983	0.988	0.99	0.995	1
CCCN(CCC)N=O	1.07	1.01	1.02	1	1	0.999	1.03	0.902	1.01	0.977
Nc1ccncc1	0.943	0.997	0.997	1.04	1.02	0.981	0.987	0.911	1	1
